Data: the supplement of paper PMC7057948, “A genome-wide approach for identification and characterisation of metabolite-inducible systems” (Nature Communications, 2020)

Key:
Conditions in all cases: inducer concentration 5 mM; 6 h; Cupriavidus necator H16; minimal medium + 0.4% gluconate
[1] = tested on: AcoR/P_H16_RS19445 acetoin biosensor (pEH052); assay: relative induction of RFP reporter vs primary effector (background-corrected); higher = stronger activation of the biosensor
Protocol: (§1)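 C. necator H16 strains, each carrying one of 21 transcription factor/inducible promoter–mRFP biosensor plasmids, were grown in minimal medium in 96-well plates (robotic platform). Each was exposed to 46 structurally or metabolically related compounds at 5 mM at 30 °C. OD-normalised RFP fluorescence was read 6 h later and expressed as relative induction (%) = 100 × (FL compound − FL uninduced)/(FL primary inducer − FL uninduced); mean of n=4.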

[2] = tested on: AraC/P_araBAD L-arabinose biosensor (pEH176); assay: as above
Protocol: as §1

[3] = tested on: BenM/P_H16_RS09790 benzoate biosensor (pEH148); assay: as above
Protocol: as §1

[4] = tested on: FdsR/P_H16_RS03165 formate biosensor (pEH134); assay: as above
Protocol: as §1

[5] = tested on: GabR/P_H16_RS23655 GABA biosensor (pEH256); assay: as above
Protocol: as §1

[6] = tested on: HpdR/P_H16_RS18295 3-hydroxypropanoate biosensor (pEH010); assay: as above
Protocol: as §1

[7] = tested on: KynR/P_H16_RS14030 L-kynurenine biosensor (pEH136); assay: as above
Protocol: as §1

[8] = tested on: NahR/P_H16_RS08125 salicylate biosensor (pEH042); assay: as above
Protocol: as §1

[9] = tested on: OapR/P_H16_RS01330 beta-alanine biosensor (pEH147); assay: as above
Protocol: as §1

[10] = tested on: PcaQ/P_H16_RS30145 3,4-dihydroxybenzoate biosensor (pEH161); assay: as above
Protocol: as §1

[11] = tested on: PhgR/P_H16_RS05530 phenylglyoxylate biosensor (pEH155); assay: as above
Protocol: as §1

[12] = tested on: PhhR/P_H16_RS18365 L-phenylalanine biosensor (pEH137); assay: as above
Protocol: as §1

[13] = tested on: SauR/P_H16_RS13695 sulfonatoacetate biosensor (pEH157); assay: as above
Protocol: as §1

[14] = tested on: TtdR/P_H16_RS10665 tartrate biosensor (pEH083); assay: as above
Protocol: as §1

[15] = tested on: XdhR/P_H16_RS05055 xanthine biosensor (pEH154); assay: as above
Protocol: as §1

[16] = tested on: heterologous inducible system pEH002 (rhamnose/acrylate/cumate/itaconate set); assay: as above
Protocol: as §1

[17] = tested on: heterologous inducible system pEH020 (rhamnose/acrylate/cumate/itaconate set); assay: as above
Protocol: as §1

[18] = tested on: heterologous inducible system pEH040 (rhamnose/acrylate/cumate/itaconate set); assay: as above
Protocol: as §1

[19] = tested on: heterologous inducible system pEH086 (rhamnose/acrylate/cumate/itaconate set); assay: as above
Protocol: as §1

[20] = tested on: AcoR/P_H16_RS19445 acetoin biosensor (pEH052); assay: relative induction of RFP reporter vs primary effector; higher = stronger activation
Protocol: (§2)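 Orthogonality screen of 21 primary inducers against 21 transcription factor/inducible promoter–mRFP biosensors in C. necator H16 in minimal medium, robotic 96-well format, 5 mM inducer, 30 °C. OD-normalised RFP fluorescence was read 6 h later and expressed as relative induction (%) = 100 × (FL compound − FL uninduced)/(FL primary inducer − FL uninduced); mean of n=4. Cognate pairs (100% by definition) omitted.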

[21] = tested on: AraC/P_araBAD L-arabinose biosensor (pEH176); assay: as above
Protocol: as §2

[22] = tested on: FdsR/P_H16_RS03165 formate biosensor (pEH134); assay: as above
Protocol: as §2

[23] = tested on: GabR/P_H16_RS23655 GABA biosensor (pEH256); assay: as above
Protocol: as §2

[24] = tested on: HpdA/P_H16_RS24175 L-tyrosine biosensor (pEH158); assay: as above
Protocol: as §2

[25] = tested on: NahR/P_H16_RS08125 salicylate biosensor (pEH042); assay: as above
Protocol: as §2

[26] = tested on: OapR/P_H16_RS01330 beta-alanine biosensor (pEH147); assay: as above
Protocol: as §2

[27] = tested on: PcaQ/P_H16_RS30145 3,4-dihydroxybenzoate biosensor (pEH161); assay: as above
Protocol: as §2

[28] = tested on: PhgR/P_H16_RS05530 phenylglyoxylate biosensor (pEH155); assay: as above
Protocol: as §2

[29] = tested on: SauR/P_H16_RS13695 sulfonatoacetate biosensor (pEH157); assay: as above
Protocol: as §2

[30] = tested on: TtdR/P_H16_RS10665 tartrate biosensor (pEH083); assay: as above
Protocol: as §2

[31] = tested on: XdhR/P_H16_RS05055 xanthine biosensor (pEH154); assay: as above
Protocol: as §2

[32] = tested on: heterologous L-rhamnose-inducible system; assay: as above
Protocol: as §2

[33] = tested on: heterologous acrylate-inducible system; assay: as above
Protocol: as §2

[34] = tested on: heterologous cumate-inducible system; assay: as above
Protocol: as §2

[35] = tested on: heterologous itaconate-inducible system; assay: as above
Protocol: as §2

[36] = tested on: BadR/P_H16_RS27200 cyclohexanecarboxylate biosensor (pEH159); assay: as above
Protocol: as §2

[37] = tested on: BenM/P_H16_RS09790 benzoate biosensor (pEH148); assay: as above
Protocol: as §2
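Throughout, for relative induction of RFP reporter vs primary effector (background-corrected): RFP excited at 585 nm with emission read at 620 nm, culture medium blanks subtracted from fluorescence and absorbance prior to normalisation.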

SMILES: O=C(O)c1c(O)cccc1O [2,6-dihydroxybenzoate]
- relative induction of RFP reporter [1]: 2.22%
- relative induction of RFP reporter [2]: 0.019%
- relative induction of RFP reporter [3]: 0.0383%
- relative induction of RFP reporter [4]: -4.96%
- relative induction of RFP reporter [5]: 1.87%
- relative induction of RFP reporter [6]: 0.277%
- relative induction of RFP reporter [7]: 0.406%
- relative induction of RFP reporter [8]: 8.29%
- relative induction of RFP reporter [9]: 0.369%
- relative induction of RFP reporter [10]: 0.0449%
- relative induction of RFP reporter [11]: -0.403%
- relative induction of RFP reporter [12]: 0.0318%
- relative induction of RFP reporter [13]: 0.0103%
- relative induction of RFP reporter [14]: -0.411%
- relative induction of RFP reporter [15]: 0.89%
- relative induction of RFP reporter [16]: 0.00673%
- relative induction of RFP reporter [17]: 2.01%
- relative induction of RFP reporter [18]: 0.428%
- relative induction of RFP reporter [19]: 0.26%

SMILES: O=C(O)C1CCCCC1 [cyclohexane-1-carboxylate]
- relative induction of RFP reporter [20]: 2.02%
- relative induction of RFP reporter [21]: -0.0317%
- relative induction of RFP reporter [22]: -8.69%
- relative induction of RFP reporter [23]: -0.578%
- relative induction of RFP reporter [24]: -0.0345%
- relative induction of RFP reporter [25]: -0.0105%
- relative induction of RFP reporter [26]: -0.348%
- relative induction of RFP reporter [27]: -0.211%
- relative induction of RFP reporter [28]: -0.472%
- relative induction of RFP reporter [29]: 0.0396%
- relative induction of RFP reporter [30]: 2.19%
- relative induction of RFP reporter [31]: 0.127%
- relative induction of RFP reporter [32]: -0.00651%
- relative induction of RFP reporter [33]: -0.97%
- relative induction of RFP reporter [34]: 2.49%
- relative induction of RFP reporter [35]: 0.233%

SMILES: O=C(O)CCO [3-hydroxypropanoate]
- relative induction of RFP reporter [20]: -1.52%
- relative induction of RFP reporter [21]: -0.0357%
- relative induction of RFP reporter [36]: 0.0132%
- relative induction of RFP reporter [37]: -0.029%
- relative induction of RFP reporter [22]: -8.81%
- relative induction of RFP reporter [23]: -1.71%
- relative induction of RFP reporter [24]: -0.172%
- relative induction of RFP reporter [25]: 0.0108%
- relative induction of RFP reporter [26]: 3.75%
- relative induction of RFP reporter [27]: -0.224%
- relative induction of RFP reporter [28]: -0.286%
- relative induction of RFP reporter [29]: -0.00696%
- relative induction of RFP reporter [30]: -0.346%
- relative induction of RFP reporter [31]: -0.715%
- relative induction of RFP reporter [32]: 0.00446%
- relative induction of RFP reporter [33]: 2.83%
- relative induction of RFP reporter [34]: -0.514%
- relative induction of RFP reporter [35]: 0.017%

SMILES: O=C(O)c1cc(=O)c2ccccc2[nH]1 [kynurenate]
- relative induction of RFP reporter [1]: -1.75%
- relative induction of RFP reporter [2]: -0.028%
- relative induction of RFP reporter [3]: -0.0535%
- relative induction of RFP reporter [4]: -9.16%
- relative induction of RFP reporter [5]: -2.49%
- relative induction of RFP reporter [6]: -0.379%
- relative induction of RFP reporter [7]: 0.25%
- relative induction of RFP reporter [8]: 0.0049%
- relative induction of RFP reporter [9]: -1.34%
- relative induction of RFP reporter [10]: 0.113%
- relative induction of RFP reporter [11]: -0.313%
- relative induction of RFP reporter [12]: -0.383%
- relative induction of RFP reporter [13]: 0.00396%
- relative induction of RFP reporter [14]: -0.284%
- relative induction of RFP reporter [15]: -0.96%
- relative induction of RFP reporter [16]: 0.00297%
- relative induction of RFP reporter [17]: -2.26%
- relative induction of RFP reporter [18]: -1.57%
- relative induction of RFP reporter [19]: -0.378%

SMILES: O=C(O)c1ccccc1 [benzoate]
- relative induction of RFP reporter [20]: 4.78%
- relative induction of RFP reporter [21]: -0.00267%
- relative induction of RFP reporter [36]: -0.805%
- relative induction of RFP reporter [22]: -1.25%
- relative induction of RFP reporter [23]: -2.52%
- relative induction of RFP reporter [24]: -0.127%
- relative induction of RFP reporter [25]: 0.078%
- relative induction of RFP reporter [26]: -0.947%
- relative induction of RFP reporter [28]: -0.295%
- relative induction of RFP reporter [29]: -0.0427%
- relative induction of RFP reporter [30]: -0.474%
- relative induction of RFP reporter [31]: -0.493%
- relative induction of RFP reporter [32]: -0.0138%
- relative induction of RFP reporter [33]: -1.5%
- relative induction of RFP reporter [34]: -1.2%
- relative induction of RFP reporter [35]: -0.0216%

SMILES: Nc1ccccc1C(=O)C[C@H](N)C(=O)O [L-kynurenine]
- relative induction of RFP reporter [20]: -1.84%
- relative induction of RFP reporter [21]: -0.00708%
- relative induction of RFP reporter [36]: -0.604%
- relative induction of RFP reporter [37]: -0.0309%
- relative induction of RFP reporter [22]: -4.32%
- relative induction of RFP reporter [23]: -1.24%
- relative induction of RFP reporter [24]: 0.183%
- relative induction of RFP reporter [25]: 0.00391%
- relative induction of RFP reporter [26]: 0.521%
- relative induction of RFP reporter [27]: -0.136%
- relative induction of RFP reporter [28]: -0.296%
- relative induction of RFP reporter [29]: 0.00419%
- relative induction of RFP reporter [30]: -0.312%
- relative induction of RFP reporter [31]: -0.483%
- relative induction of RFP reporter [32]: -0.00942%
- relative induction of RFP reporter [33]: -1.79%
- relative induction of RFP reporter [34]: -0.886%
- relative induction of RFP reporter [35]: -0.412%

SMILES: C=CC(=O)O [acrylate]
- relative induction of RFP reporter [20]: -1.36%
- relative induction of RFP reporter [21]: -0.0252%
- relative induction of RFP reporter [36]: -0.281%
- relative induction of RFP reporter [37]: 0.00199%
- relative induction of RFP reporter [22]: -7.94%
- relative induction of RFP reporter [23]: 0.12%
- relative induction of RFP reporter [24]: -0.146%
- relative induction of RFP reporter [25]: 0.00921%
- relative induction of RFP reporter [27]: -0.175%
- relative induction of RFP reporter [28]: -0.587%
- relative induction of RFP reporter [29]: 0.114%
- relative induction of RFP reporter [30]: -0.0524%
- relative induction of RFP reporter [31]: -0.215%
- relative induction of RFP reporter [32]: 0.000569%
- relative induction of RFP reporter [34]: 0.803%
- relative induction of RFP reporter [35]: 0.117%

SMILES: O=CC(=O)O [glyoxylate]
- relative induction of RFP reporter [1]: -0.798%
- relative induction of RFP reporter [2]: 0.00961%
- relative induction of RFP reporter [3]: -0.0259%
- relative induction of RFP reporter [4]: -3.09%
- relative induction of RFP reporter [5]: -0.762%
- relative induction of RFP reporter [6]: -0.292%
- relative induction of RFP reporter [7]: -0.15%
- relative induction of RFP reporter [8]: 0.0197%
- relative induction of RFP reporter [9]: 0.146%
- relative induction of RFP reporter [10]: 0.0806%
- relative induction of RFP reporter [12]: 0.0787%
- relative induction of RFP reporter [13]: -0.00107%
- relative induction of RFP reporter [14]: 0.296%
- relative induction of RFP reporter [15]: -0.199%
- relative induction of RFP reporter [16]: 0.0215%
- relative induction of RFP reporter [17]: -0.333%
- relative induction of RFP reporter [18]: -0.263%
- relative induction of RFP reporter [19]: 0.035%
